Bioassay records (PubChem)
Sampled rows, rich in hits. Any-hit rate of the full collection: about 2.7%.
Nrf2 block: inhibitors of Nrf2 signaling. A549 ARE-Fluc reporter, luciferase luminescence, 18-24 h. Potency, µM (series often up to 46 µM), usual class: inhibitors. actives 2.1% (n = 360,000). AID 504444; further: nearly all actives have a fitted effect of over 60% in size
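Reporter: ARE-Fluc in A549. Exposure: 18-24 h, 37 °C, 5% CO2, 5% FBS OPTI-MEM. Readouts: fluorescent cytotoxicity (CellTiter-Fluor), then luminescent Nrf2 signal after BugLite.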
ALOX12 inh: blocks human arachidonate 12S-lipoxygenase | actives 1.1% (n = 580,000) | P18054 | purified 12hLO, xylenol orange hydroperoxide absorbance | AID 1671190 | Potency, µM (series often up to 108 µM), actives largely listed as inhibitors
Target sequence (P18054 whole entry, looked up): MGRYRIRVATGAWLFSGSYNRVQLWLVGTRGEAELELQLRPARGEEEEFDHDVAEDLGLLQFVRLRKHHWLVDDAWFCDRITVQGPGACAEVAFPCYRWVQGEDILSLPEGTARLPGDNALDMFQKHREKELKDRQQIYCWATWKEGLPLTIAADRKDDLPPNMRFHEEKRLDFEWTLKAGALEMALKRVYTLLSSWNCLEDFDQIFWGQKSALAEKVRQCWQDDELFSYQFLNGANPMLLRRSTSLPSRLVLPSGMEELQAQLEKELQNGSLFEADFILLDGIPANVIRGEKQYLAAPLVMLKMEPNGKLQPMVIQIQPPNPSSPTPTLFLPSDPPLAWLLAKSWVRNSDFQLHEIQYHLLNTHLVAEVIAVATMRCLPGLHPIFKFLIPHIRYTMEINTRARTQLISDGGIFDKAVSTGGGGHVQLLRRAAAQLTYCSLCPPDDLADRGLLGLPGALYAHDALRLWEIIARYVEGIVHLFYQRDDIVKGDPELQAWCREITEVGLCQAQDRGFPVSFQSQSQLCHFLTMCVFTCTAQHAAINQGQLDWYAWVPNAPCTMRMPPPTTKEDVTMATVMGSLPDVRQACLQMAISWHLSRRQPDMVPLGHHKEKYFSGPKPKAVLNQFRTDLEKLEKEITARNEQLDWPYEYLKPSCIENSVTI
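Purified human 12hLO (150 nM final) in 25 mM Hepes, 0.01% Triton X-100, pH 7.0 was preincubated 15 min at room temperature with compound. Then 40 uM arachidonic acid was added, 30 min. Hydroperoxide was read by Fe-XO absorbance ratio 573/405 nm.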
LDHA inh: LDHA (human) enzyme inhibition | actives 0.15% (n = 480,000) | P00338 | activity change, % (values are at about 110 or 230 µM) | purified LDHA, NADH/diaphorase-resazurin fluorescence; hits give low values; in the data active means activity change below about -30%; inconclusive means mostly about -25% to -30%
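Human LDH5 at 2 nM final in Tris HCl pH 7.4 with 0.06 mM NADH and 0.2 mM pyruvate, reacted 5 minutes at room temperature. Remaining NADH coupled via diaphorase/resazurin; resorufin fluorescence read at 0 and 20 minutes, normalized to enzyme-free and DMSO wells.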
Nrf2 activator: activates Nrf2 signaling; Potency, µM (top dose mostly 46.1 µM), usual class: activators; AREc32 ARE-luciferase reporter (MCF7-derived line), luminescence, 24 h; actives 0.31% (n = 410,000); further: nearly all actives have a fitted effect of over 65% in size
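Quantitative high-throughput format: AREc32 reporter cells, 1000 per well, received compound by pin transfer and were incubated 24 hr at 37 deg C, 5% CO2, before Steady-Glo luminescence detection.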
A549 viability: A549 cytotoxicity, counter-screen for Nrf2 inhibitors. A549 ARE-Fluc cells, CellTiter-Fluor viability, 18-24 h. actives 0.16% (n = 390,000). Potency, µM (top dose mostly 46 µM), most hits filed as inhibitors. AID 504648
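A549 ARE-Fluc cells in 5% FBS OPTI-MEM, 5000 cells/well, rested 2 h then exposed to compounds in concentration-response for 18-24 h at 37 °C. Viability by CellTiter-Fluor fluorescence (Ex 405/Em 525) after 30 min; luciferase luminescence (BugLite, 15 min, RT) read afterwards.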
ERG-DNA inh: ERG Ets/DNA interaction inhibition; P11308; actives 0.028% (n = 370,000); Potency, µM (doses to about 76.9 µM), usual class: inhibitors; AID 624246; fluorescence polarization, His-ERG Ets domain / labelled DNA; active means well fitted inhibition curve with a large enough effect in the polarisation, with a control signal flat; inconclusive means small, poorly fitted or top-dose-only effect, or effect the other way, or a change in a side signal; inactive means no such curve, though single readings can be large or run the other way; the % refers to the polarisation;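 further: polarization taken with two DNA probes labelled with fluorescein and Texas red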
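His-tagged ERG Ets domain (1 uM in the protein solution; 300mM KCl, 50mM Tris-HCl, 1mM EDTA, 1mM DTT, pH 7.5) received compound, then a probe mix of 5 nM fluorescein-DNA and 100nM Texas-615-DNA. Fluorescence polarization was read for both dyes.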
Large screens that a line does not name were inactive; ! = a repeat was not active. Unless noted, the call rests on the fitted dose curve; in most records, active means well fitted curve in the direction sought with a large enough effect; inconclusive means small, poorly fitted or top-dose-only effect, or another doubt; inactive means no such curve, though single readings can be large; an effect the other way counts as inactive or inconclusive.

COc1ccc(C(=O)Sc2ccc(Cl)cc2)cc1OC	Nrf2 block 21µM, A549 viability inconclusive
CC(=O)Nc1ccc(NC(=O)c2cc(-c3ccco3)nc3ccccc23)cc1	ALOX12 inh 11µM (no result: Nrf2 block, Nrf2 activator, A549 viability, ERG-DNA inh)
CCN(CC)CCNC(=O)c1cc(-c2cccnc2)nc2ccc(S(=O)(=O)N3CCC(C)CC3)cc12	Nrf2 block inconclusive, ALOX12 inh inconclusive, A549 viability 23µM
Cc1oc(-c2ccccc2)nc1CC(=O)Nc1ccc2ccccc2c1	none (no result: Nrf2 block, Nrf2 activator, A549 viability, ERG-DNA inh)
COc1ccc(-c2csc(NC(=O)Cc3ccccc3F)n2)cc1OC	Nrf2 block 21µM, A549 viability inconclusive
CN(C)c1ncnc2c1ncn2C1OC(CO)C(O)C1O (stereo not drawn)	Nrf2 block inconclusive
COc1cccc(NC(=O)Cn2c(N3CCc4ccccc4C3)nc(C)cc2=O)c1	ALOX12 inh 28.2µM (no result: Nrf2 block, LDHA inh, Nrf2 activator, A549 viability, ERG-DNA inh)
Cc1ccc(S(=O)(=O)N(CC(=O)NC2CC3CCC2C3)c2ccccc2)cc1 (stereo not drawn)	ALOX12 inh inconclusive, LDHA inh -42.6 (no result: Nrf2 block, A549 viability, ERG-DNA inh)
COc1ccccc1N1CCN(C(=O)C2CCCN(S(=O)(=O)c3ccc(C)cc3)C2)CC1 (stereo not drawn)	Nrf2 block inconclusive
CN(Cc1ccccc1)C(=O)c1ccc(NC(=O)Cc2ccc(NC(=O)C3CCCN(C(=O)C4CCC4)C3)cc2)cc1 (stereo not drawn)	Nrf2 block inconclusive
CCOC(=O)C1CCN(c2nc(-c3ccc(OC)c(OC)c3)nc3cc(OCC)c(OC)cc23)CC1	none (no result: Nrf2 block, Nrf2 activator, A549 viability, ERG-DNA inh)
c1ccc2sc(SN3CCOCC3)nc2c1	ALOX12 inh 13µM!
O=c1c2ccc(Cl)cc2nc(-c2cccc(C(F)(F)F)c2)n1O	Nrf2 block 23µM, ALOX12 inh inconclusive
O=C(CCCSc1nc2ccccc2s1)Nc1ccc(C(F)(F)F)cc1	none (no result: Nrf2 block, Nrf2 activator, A549 viability, ERG-DNA inh)
Cc1cc2cc(CNS(=O)(=O)c3ccccc3)ccc2n1C	ERG-DNA inh 11µM
O=C(Nc1cccc(OC(F)(F)F)c1)c1cc(-c2ccc[nH]2)n[nH]1	ALOX12 inh 14µM (no result: Nrf2 block, LDHA inh, Nrf2 activator, A549 viability, ERG-DNA inh)
COCc1ccc(CNC(=O)C(C)(C)C)cc1	none (no result: Nrf2 block, Nrf2 activator, A549 viability, ERG-DNA inh)
O=C(NC(=S)Nc1ccc(Cc2ccncc2)cc1)c1ccccc1	ALOX12 inh inconclusive
COC(=O)C1=C(C)NC(=O)/C1=C\c1cc(C)n(-c2c(C)cccc2C)c1C	Nrf2 block 23µM, ALOX12 inh inconclusive, A549 viability 21µM (no result: ERG-DNA inh)
Cc1ccc(NS(=O)(=O)c2ccc3c(c2)oc(=O)n3C)cc1	none
O=C(Nc1oc2ccccc2c(=O)c1-c1ccc2c(c1)OCO2)c1ccccc1	LDHA inh -36 (no result: Nrf2 block, Nrf2 activator, A549 viability, ERG-DNA inh)
CSc1ccc(C(C)NC(=O)c2ccccc2Cl)cc1 (stereo not drawn)	none (no result: Nrf2 block, Nrf2 activator, A549 viability, ERG-DNA inh)
N#Cc1cccc(S(=O)(=O)N2CCN(c3ccnc4cc(Cl)ccc34)CC2)c1	Nrf2 block 10µM
C=CCn1c(SCC(=O)N2CCN(c3ccc(F)cc3)CC2)nnc1-c1ccco1	Nrf2 block 18µM
Cc1c2c(=O)n(-c3ccc(F)cc3)[nH]c2cc(=O)n1Cc1ccccc1	ALOX12 inh 11µM (no result: Nrf2 block, Nrf2 activator, A549 viability, ERG-DNA inh)
COc1ncccc1-c1nccc2c(=O)cc(-c3ccncc3)oc12	none (no result: Nrf2 block, LDHA inh, Nrf2 activator, A549 viability, ERG-DNA inh)
CC(C)N1CCc2c(sc(NC(=O)C3CCCCC3)c2-c2nc3ccccc3s2)C1	none (no result: Nrf2 block, ALOX12 inh, Nrf2 activator, A549 viability, ERG-DNA inh)
Cc1cc(NC(=O)c2cc(-c3ccc[nH]3)n[nH]2)ccc1F	none (no result: Nrf2 block, LDHA inh, Nrf2 activator, A549 viability, ERG-DNA inh)
CCOC(=O)C(NC(=O)/C=C/c1ccc(OCC)c(OC)c1)C(=O)OCC	none (no result: Nrf2 block, Nrf2 activator, A549 viability, ERG-DNA inh)
C=C1C(=O)C23C(O)C1CCC2C12CCCC(C)(COC(C)=O)C1C(O)C3(O)OC2 (stereo not drawn)	Nrf2 block 9.2µM, A549 viability 18µM (no result: ERG-DNA inh)
O=C(NCc1coc(-c2cccs2)n1)c1ccc(OC(F)F)cc1	none (no result: Nrf2 block, Nrf2 activator, A549 viability, ERG-DNA inh)
O=S(=O)(c1ccc2ccccc2c1)N1CCN(c2ccc(O)cc2)CC1	Nrf2 block 10µM, ALOX12 inh inconclusive
Cc1nc(Cn2cnc3scc(-c4ccccc4)c3c2=O)no1	none (no result: Nrf2 block, Nrf2 activator, A549 viability, ERG-DNA inh)
Cc1ccc(/C=N/c2sc(C)c(C)c2C#N)cc1	ALOX12 inh inconclusive (no result: Nrf2 block, Nrf2 activator, A549 viability, ERG-DNA inh)
O=S1(=O)N[C@@H](Cc2ccccc2)COc2cc(NCCCN3CCOCC3)ccc21	ALOX12 inh 50µM (no result: Nrf2 block, LDHA inh, Nrf2 activator, A549 viability, ERG-DNA inh)
